Screen size: about 39,000 compounds; about 3,300 (8.5%) were called active. The sample as a whole holds a higher share of actives than the screen did.

The subject of the test is HepG2. The test is described as follows: cytotoxicity call (relative viability < 0.9). The settings on record: 10 µM.
For `O=C1CCCNc2ccc(Cl)cc21`, the cytotoxicity call was “inactive”.

In the case of `COc1ccc(S(=O)(=O)N2C[C@@H](O)COC[C@H]3O[C@@H](CC(=O)NCCN4CCCCC4)CC[C@@H]32)cc1`, the cytotoxicity call is “inactive”.

For the compound `C[C@H]1CCCCO[C@@H](CN(C)CC2CCCCC2)[C@@H](C)CN([C@@H](C)CO)C(=O)c2cc(NS(=O)(=O)c3ccc(Cl)cc3)ccc2O1`, the cytotoxicity call was “inactive”.

On to `COc1ccc(S(=O)(=O)N(C)C[C@H]2OCCCC[C@@H](C)Oc3ccc(NC(=O)Nc4ccc5c(c4)OCO5)cc3C(=O)N([C@H](C)CO)C[C@@H]2C)cc1`, for which the cytotoxicity call was “inactive”.

Turning to `C[C@H](CO)N1C[C@H](C)[C@H](CN(C)Cc2ccc3c(c2)OCO3)Oc2ccc(NS(C)(=O)=O)cc2C1=O`, the cytotoxicity call is “inactive”.

Regarding `C[C@@H]1CN([C@@H](C)CO)C(=O)c2cccc(NC(=O)Nc3ccc(C(F)(F)F)cc3)c2O[C@@H]1CN(C)C(=O)Nc1ccccc1`, the cytotoxicity call was “inactive”.

Take `C[C@@H]1CN([C@@H](C)CO)C(=O)c2cc(NS(=O)(=O)c3cccs3)ccc2O[C@@H](C)CCCCO[C@@H]1CN(C)C(=O)Nc1ccc(C(F)(F)F)cc1`: the cytotoxicity call is “inactive”.

Take `COc1ccc(NC(=O)N(C)C[C@@H]2OCCCC[C@H](C)Oc3ccc(NC(=O)Nc4ccc5c(c4)OCO5)cc3C(=O)N([C@@H](C)CO)C[C@H]2C)cc1`: the cytotoxicity call was “inactive”.

Regarding `C[C@H](CO)N1C[C@H](C)[C@@H](CN(C)S(=O)(=O)c2ccccc2)Oc2ncc(Br)cc2C1=O`, the cytotoxicity call is “inactive”.

`C[C@@H]1CCCCO[C@@H](CN(C)Cc2ccccc2)[C@@H](C)CN([C@@H](C)CO)C(=O)c2cc(NC(=O)Nc3cccc4ccccc34)ccc2O1`: the cytotoxicity call is “inactive”.

Regarding `C[C@H]1CCCCO[C@H](CN(C)C(=O)C2CCCCC2)[C@@H](C)CN([C@@H](C)CO)C(=O)c2cc(NC(=O)CCC(F)(F)F)ccc2O1`, the cytotoxicity call was “inactive”.

For the compound `C[C@@H]1CCCCO[C@H](CN(C)Cc2ccc3c(c2)OCO3)[C@H](C)CN([C@@H](C)CO)C(=O)c2cc(NC(=O)Nc3cccc4ccccc34)ccc2O1`, the cytotoxicity call is “active”.

Regarding `Cc1ccc(S(=O)(=O)N(C)C[C@@H]2OCCCC[C@H](C)Oc3ccc(NS(=O)(=O)c4ccc(F)cc4)cc3C(=O)N([C@H](C)CO)C[C@@H]2C)cc1`, the cytotoxicity call is “active”.

On to `C[C@H](CO)N1C[C@H](C)[C@@H](CN(C)C(=O)C2CCCCC2)OCCCC[C@H](C)Oc2ccc(NC(=O)Nc3ccccc3)cc2C1=O`, for which the cytotoxicity call is “inactive”.

As for `C[C@@H]1CN([C@H](C)CO)S(=O)(=O)c2ccc(C#CCN(C)C)cc2O[C@H]1CN(C)S(=O)(=O)c1cccc(F)c1`, the cytotoxicity call was “inactive”.

Take `NCCc1c(C(=O)O)[nH]c2ccc(Br)cc12`: the cytotoxicity call is “inactive”.

`C[C@@H]1CCCCO[C@@H](CN(C)Cc2ccc(C(=O)O)cc2)[C@H](C)CN([C@H](C)CO)C(=O)c2cc(NC(=O)Cc3ccccc3)ccc2O1`: the cytotoxicity call was “inactive”.

For `Cc1ccc(S(=O)(=O)N(C)C[C@@H]2OCCCC[C@@H](C)Oc3ccc(NS(=O)(=O)c4ccc(Cl)cc4)cc3C(=O)N([C@H](C)CO)C[C@@H]2C)cc1`, the cytotoxicity call is “inactive”.

Turning to `C[C@H](CO)N1C[C@H](C)[C@H](CN(C)Cc2ccc(Oc3ccccc3)cc2)Oc2ccc(NC(=O)Cc3cn(C)c4ccccc34)cc2CC1=O`, the cytotoxicity call is “active”.

As for `C[C@H](CO)N1C[C@H](C)[C@@H](CN(C)C(=O)NC2CCCCC2)Oc2ccc(NC(=O)Nc3ccc(C(F)(F)F)cc3)cc2CC1=O`, the cytotoxicity call is “inactive”.

Regarding `Cc1ccc(S(=O)(=O)Nc2ccc3c(c2)CC(=O)N([C@@H](C)CO)C[C@H](C)[C@@H](CN(C)Cc2ccc(C(F)(F)F)cc2)O3)cc1`, the cytotoxicity call was “active”.

Consider `C[C@H](CO)N1C[C@H](C)[C@H](CN(C)Cc2ccc(C(F)(F)F)cc2)Oc2ccc(NC(=O)Cc3ccccc3)cc2CC1=O`, for which the cytotoxicity call is “active”.

With `CCCC(=O)Nc1ccc2c(c1)C(=O)N(C)C[C@H](OC)[C@H](C)CN(Cc1ccc(-c3ccccn3)cc1)[C@@H](C)CO2`, the cytotoxicity call is “inactive”.

As to `Cc1noc(C)c1NC(=O)Nc1ccc2c(c1)C(=O)N([C@H](C)CO)C[C@@H](C)[C@H](CN(C)Cc1ccccc1)OCCCC[C@H](C)O2`, the cytotoxicity call was “inactive”.

With `CO[C@@H]1CN(C)C(=O)c2cc(NC(=O)Nc3ccccc3F)ccc2OC[C@@H](C)N(Cc2ccccc2C(=O)O)C[C@H]1C`, the cytotoxicity call is “inactive”.

With `COc1ccc([Si](C)(C)[C@H]2[C@H](CC(=O)N3Cc4ccccc4C[C@H]3CO)O[C@@]3(C(=O)N(Cc4ccc(N5CCOC5=O)cc4)c4ccccc43)[C@@H]2C)cc1`, the cytotoxicity call was “active”.

`Cc1ccc(S(=O)(=O)N(C)C[C@@H]2Oc3cc(C#Cc4ccncc4)ccc3S(=O)(=O)N([C@@H](C)CO)C[C@H]2C)cc1`: the cytotoxicity call was “active”.

On to `C[C@H](CO)N1C[C@H](C)[C@@H](CN(C)Cc2ccccc2)Oc2c(NC(=O)CCCCCC(=O)Nc3ccccc3N)cccc2C1=O`, for which the cytotoxicity call was “inactive”.

Consider `CCOC(=O)C(C#N)C1=NCCC1` (stereo not given), for which the cytotoxicity call was “inactive”.

Consider `C[C@H]1CN([C@@H](C)CO)C(=O)c2cc(NC(=O)Nc3ccc(F)cc3)ccc2O[C@H]1CN(C)C(=O)Nc1cccc2ccccc12`, for which the cytotoxicity call is “inactive”.

Turning to `C[C@@H]1CN([C@@H](C)CO)C(=O)c2cc(NC(=O)Nc3ccc(F)cc3)ccc2O[C@@H](C)CCCCO[C@@H]1CN(C)CC1CCCCC1`, the cytotoxicity call was “active”.

On to `C[C@H]1CN([C@@H](C)CO)C(=O)c2ccccc2-c2ccccc2CO[C@H]1CN(C)C(=O)c1cc(Cl)cc(Cl)c1`, for which the cytotoxicity call is “inactive”.

For `Cc1noc(C)c1NC(=O)N(C)C[C@H]1Oc2ccc(NC(=O)c3ccncc3)cc2C(=O)N([C@@H](C)CO)C[C@H]1C`, the cytotoxicity call is “inactive”.

As for `COc1cc(C=CC(=O)N2CCC=CC2=O)cc(OC)c1OC`, the cytotoxicity call was “active”.

Take `O=C(O)c1cccnc1`: the cytotoxicity call is “inactive”.

`C[C@@H]1CN([C@@H](C)CO)C(=O)c2cc(NS(=O)(=O)c3cccs3)ccc2O[C@@H](C)CCCCO[C@@H]1CN(C)Cc1ccc(C(F)(F)F)cc1`: the cytotoxicity call was “inactive”.

`C[C@H]1CN([C@@H](C)CO)C(=O)Cc2cc(NC(=O)Nc3cccc(C(F)(F)F)c3)ccc2O[C@H]1CN(C)S(=O)(=O)c1ccc(Oc2ccccc2)cc1`: the cytotoxicity call is “active”.

Take `O=C([C@@H]1N[C@@H]2c3ccc(-c4ccc(F)cc4)c(=O)n3C[C@@H]2[C@H]1CO)N1CCOCC1`: the cytotoxicity call is “inactive”.

Consider `COc1ccc(S(=O)(=O)Nc2ccc3c(c2)C(=O)N([C@H](C)CO)C[C@H](C)[C@@H](CN(C)CC2CCCCC2)OCCCC[C@@H](C)O3)cc1`, for which the cytotoxicity call is “inactive”.

For the compound `COc1ccc2c(c1)OC1c3ccc(OC)cc3OCC21` (stereo not given), the cytotoxicity call is “inactive”.

As to `C[C@@H]1CN([C@@H](C)CO)C(=O)c2cc(C#CC3(O)CCCC3)cnc2O[C@@H]1CN(C)C(=O)Nc1ccc2c(c1)OCO2`, the cytotoxicity call was “inactive”.

With `Cc1noc(C)c1NC(=O)N(C)C[C@H]1Oc2c(NC(=O)c3ccc(-c4nccs4)cc3)cccc2C(=O)N([C@@H](C)CO)C[C@H]1C`, the cytotoxicity call is “inactive”.

Turning to `Cc1ccc(S(=O)(=O)N2C[C@H](O)COC[C@H]3O[C@H](CC(=O)N4CCc5ccccc5C4)CC[C@@H]32)cc1`, the cytotoxicity call was “inactive”.

`CN(C)C(=O)[C@@H]1[C@@H](CO)[C@@H]2Cn3c(ccc(C4=CCCC4)c3=O)[C@H]1N2S(=O)(=O)c1cn(C)cn1`: the cytotoxicity call is “inactive”.

Turning to `Cc1ccc(S(=O)(=O)Nc2ccc3c(c2)C(=O)N([C@@H](C)CO)C[C@H](C)[C@H](CN(C)C(=O)Nc2cccc4ccccc24)OCCCC[C@@H](C)O3)cc1`, the cytotoxicity call is “inactive”.

As for `Cc1ccc(S(=O)(=O)Nc2ccc3c(c2)C(=O)N([C@H](C)CO)C[C@H](C)[C@H](CN(C)C(=O)Nc2ccc(F)cc2)OCCCC[C@H](C)O3)cc1`, the cytotoxicity call was “inactive”.

As to `C[C@@H]1CCCCO[C@H](CN(C)S(=O)(=O)c2ccc(F)cc2)[C@@H](C)CN([C@H](C)CO)C(=O)c2cc(NC(=O)Nc3ccc(F)cc3)ccc2O1`, the cytotoxicity call is “inactive”.

With `CN1C(=O)c2cc(NC(=O)c3cccs3)ccc2OC[C@@H]2O[C@H](CC(=O)NCC(F)(F)F)CC[C@@H]21`, the cytotoxicity call was “inactive”.

On to `O=C1NCCC[C@@H]1C(=O)N1CCCCC1`, for which the cytotoxicity call is “inactive”.

Take `C[C@@H]1CN([C@H](C)CO)C(=O)Cc2cc(NC(=O)CCC(F)(F)F)ccc2O[C@H]1CN(C)Cc1ccc(C(=O)Nc2ccccc2N)cc1`: the cytotoxicity call was “inactive”.

As for `COc1ccc2c3c(n(c2c1)C)[C@@H](CO)N(C[C@]13CN(C1)S(=O)(=O)c1ccc(cc1)C)S(=O)(=O)c1ccc(cc1)C`, the cytotoxicity call is “inactive”.

For `C[C@@H]1CN([C@H](C)CO)C(=O)c2cc(NS(=O)(=O)c3ccc(F)cc3)ccc2O[C@H]1CN(C)S(=O)(=O)c1ccc(F)cc1`, the cytotoxicity call is “inactive”.

On to `C[C@@H]1CN([C@@H](C)CO)C(=O)Cc2cc(NC(=O)Nc3cccc4ccccc34)ccc2O[C@@H]1CN(C)Cc1ccc2c(c1)OCO2`, for which the cytotoxicity call is “active”.

Regarding `C[C@@H]1CN([C@@H](C)CO)C(=O)c2cc(NC(=O)Cc3ccccc3)ccc2O[C@H]1CN(C)S(=O)(=O)c1ccccc1`, the cytotoxicity call is “inactive”.

Regarding `CO[C@@H]1CN(C)C(=O)c2ccc(NC(=O)C3CCOCC3)cc2OC[C@H](C)N(Cc2cccnc2)C[C@@H]1C`, the cytotoxicity call was “inactive”.

Regarding `CC(=O)Oc1ccccc1C(=O)Nc1ncc([N+](=O)[O-])s1`, the cytotoxicity call is “active”.

Regarding `Nc1cccc(=O)[nH]1`, the cytotoxicity call is “inactive”.

As to `Cc1ccc(S(=O)(=O)N(C)C[C@@H]2Oc3ncc(C#Cc4cccc(F)c4)cc3C(=O)N([C@H](C)CO)C[C@@H]2C)cc1`, the cytotoxicity call was “active”.

As to `O=C(C[C@@H]1CC[C@H]2[C@@H](COC[C@H](O)CN2C(=O)Nc2ccc(Cl)cc2)O1)NCCc1ccncc1`, the cytotoxicity call was “inactive”.

Consider `Cc1ccc(S(=O)(=O)Nc2ccc3c(c2)C(=O)N([C@@H](C)CO)C[C@@H](C)[C@H](CN(C)CC2CCCCC2)OCCCC[C@@H](C)O3)cc1`, for which the cytotoxicity call was “inactive”.

With `COc1ccc(S(=O)(=O)Nc2ccc3c(c2)C(=O)N([C@H](C)CO)C[C@H](C)[C@H](CN(C)C(=O)CCC(F)(F)F)OCCCC[C@H](C)O3)cc1`, the cytotoxicity call was “inactive”.

Regarding `C[C@@H]1CN([C@H](C)CO)C(=O)c2cccc(NC(=O)Nc3ccc(F)cc3)c2O[C@H]1CN(C)Cc1ccc(C(=O)Nc2ccccc2N)cc1`, the cytotoxicity call is “inactive”.

`C[C@@H]1CN([C@@H](C)CO)C(=O)c2cc(NC(=O)Nc3ccc(F)cc3)ccc2O[C@@H](C)CCCCO[C@H]1CN(C)Cc1ccccc1`: the cytotoxicity call was “active”.

For the compound `C[C@@H]1CCCCO[C@@H](CN(C)Cc2ccc(Cl)c(Cl)c2)[C@@H](C)CN([C@H](C)CO)C(=O)c2cc(NS(=O)(=O)c3cccs3)ccc2O1`, the cytotoxicity call is “inactive”.

As to `O=C(NCC1CC1)[C@@H]1[C@@H](CO)[C@@H]2Cn3c(cccc3=O)[C@H]1N2C(=O)c1cccnc1`, the cytotoxicity call was “inactive”.

(Values after the antibiotic and cytotoxicity screens of Wong et al. (2023).)
